# Assay outcomes from PubChem.
# Tau fibril FP: qHTS for Inhibitors of Tau Fibril Formation, Fluorescence Polarization. Potency, µM (titrated, usually from 57.7 µM), without a hit: at the top dose activity, negative = inhibition, actives largely listed as inhibitors. Microtubule-associated protein tau (Homo sapiens), P10636. K18 P301L tau heparin fibrillization, Alexa594 FP, 6 h. 280,000 compounds, 0.39% hits. AID 1468, 2008; further: nearly all actives have a fitted effect of over 55% in size
# Target sequence (P10636 561-689 P618L limits assumed): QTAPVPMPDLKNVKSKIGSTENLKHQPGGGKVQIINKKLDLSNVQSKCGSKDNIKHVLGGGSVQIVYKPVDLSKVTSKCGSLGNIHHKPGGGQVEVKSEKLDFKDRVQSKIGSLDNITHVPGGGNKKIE
#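 Quantitative HTS format: compounds meet 15 uM recombinant K18 P301L tau and Alexa 594-tau tracer in 100 mM sodium acetate pH 7; 20 uM heparin triggers fibrillization at 37 C over 6 hr; FP gives the signal.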
# Tau ThT inhib: qHTS for Inhibitors of Tau Fibril Formation, Thioflavin T Binding; 270,000 compounds, 2.1% hits; recombinant tau K18 P301L, heparin-induced fibrillization, ThT fluorescence; Potency, µM (series often up to 57.4 µM), inactives show at the highest dose activity, negative = inhibition, actives largely listed as inhibitors; Microtubule-associated protein tau (Homo sapiens), P10636; further: nearly all actives have a fitted effect of over 55% in size
#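 K18 P301L tau (15 uM + 0.24 uM Alexa 594-tagged), heparin 20 uM, NaOAc pH 7, 6 h 37 C; ThT 30 uM, 1 h RT, ex 450/em 510 nm.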
# RORg inh: qHTS for inhibitors of ROR gamma transcriptional activity; Drosophila S2 Gal4-RORgamma UAS-luciferase reporter, 20 h; AID 2551, 2010; 310,000 compounds, 5.4% hits; Potency, µM (titrated, usually from 53.6 µM), without a hit: at the highest dose activity change, negative = inhibition, usual class: inhibitors; Nuclear receptor ROR-gamma (Mus musculus), P51450; further: nearly all actives have a fitted effect of over 60% in size
# Target sequence (P51450 whole entry, looked up, the tested form may be a part): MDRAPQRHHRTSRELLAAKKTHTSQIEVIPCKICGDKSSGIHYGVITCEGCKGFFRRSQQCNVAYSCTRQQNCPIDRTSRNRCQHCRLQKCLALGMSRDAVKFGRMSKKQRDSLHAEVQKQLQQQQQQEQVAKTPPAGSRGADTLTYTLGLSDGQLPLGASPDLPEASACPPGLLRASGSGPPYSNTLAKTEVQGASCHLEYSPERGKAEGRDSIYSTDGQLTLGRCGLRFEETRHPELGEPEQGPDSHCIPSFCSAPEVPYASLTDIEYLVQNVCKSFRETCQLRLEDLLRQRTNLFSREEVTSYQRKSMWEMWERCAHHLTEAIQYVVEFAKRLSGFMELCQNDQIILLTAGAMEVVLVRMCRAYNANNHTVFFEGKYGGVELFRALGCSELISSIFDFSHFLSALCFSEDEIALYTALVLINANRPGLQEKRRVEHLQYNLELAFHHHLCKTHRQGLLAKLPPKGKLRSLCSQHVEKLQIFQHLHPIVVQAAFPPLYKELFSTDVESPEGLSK
#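 A Gal4/UAS one-hybrid system in insect cells: metallothionein-promoter Gal4–ROR gamma fusion plus Photinus luciferase reporter. Copper sulfate 700 uM final, 20 hr ambient incubation, luminescent detection after 10 min with reagent.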
# Gal4-VP16 FLuc: VP16 counterscreen qHTS for inhibitors of ROR gamma transcriptional activity. AID 2546, 2010. Drosophila S2 Gal4-VP16 UAS-luciferase, luminescence, 20 h. 310,000 compounds, 3.5% hits. Potency, µM (doses to about 53.6 µM), without a hit: at the highest dose activity, negative = inhibition, hits mostly inhibitors;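 further: Gal4-VP16 expression switched on by copper sulfate through the metallothionein promoter; nearly all actives have a fitted effect of over 50% in size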
# Tau fluor counter: Counterscreen qHTS for Inhibitors of Tau Fibril Formation, Fluorescence Polarization; AID 1463, 2008; Potency, µM (highest dose often 57.7 µM), for inactives: at the top dose activity change, negative = decrease; 280,000 compounds, 0.93% hits; tau K18 P301L (four-repeat tau fragment) Alexa594 fluorescence, heparin fibrillization; further: nearly all actives have a fitted effect of over 55% in size
#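 Human K18 P301L tau (15 uM unlabeled plus 0.24 uM Alexa 594-labeled, final) in 100 mM sodium acetate pH 7 was mixed with compound and 20 uM heparin and incubated 6 hr at 37 C.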
# * marks the source's active call; other numbers are inactive results; u = inconclusive; x = not tested or not shown; [ ] = dose if it differs, or a comment. An excerpt weighted towards active compounds, which were near 7.3% of everything screened. The call rests on the fitted dose curve; in most records, active means well fitted curve in the direction sought with a large enough effect; inconclusive means small, poorly fitted or top-dose-only effect, or another doubt; inactive means no such curve, though single readings can be large; an effect the other way counts as inactive or inconclusive. On the % scale 0 is the no-effect control and ±100 the full control effect; potency means the concentration at half of the fitted maximal effect.
SMILES,Tau fibril FP,Tau ThT inhib,RORg inh,Gal4-VP16 FLuc,Tau fluor counter
Cc1ncc(CO)c(/C=N/NC(=O)c2ccccc2Br)c1O,0%,-7%,10µM*,18µM*,-11%
C=CCOC(=O)N[C@@H](CCc1ccccc1)C(C(C)=O)C(C)=O,6%,-6%,16%,-8%,-1%
S=c1[nH]nc(-c2cccnc2)n1C1CCCCC1,-4%,-12%,u,u,-15%
C/C(CC(=O)Nc1cc(Cl)ccc1Cl)=N\NC(N)=S,3%,2%,5.6µM*,20µM*,2%
Cc1ccc(/C=N/N(C)S(=O)(=O)c2ccc(C)cc2)cc1,x,x,16%,18µM*,x
CCN(CC)c1ccc(C2Nc3cccc4cccc(c34)N2)c(O)c1,-16%,16µM*,-24%,-2%,14µM*[quencher]
O=C(COC(=O)c1ccc2c(c1)OCO2)Nc1ncc(Cl)cc1Cl,-3%,-3%,28%,8%,1%
O=C(NC(=S)Nc1ccc(CN2CCCCC2)cc1)c1ccco1,5%,1%,-30%,-14%[10 µM],4%
O=C(CCCCn1c(=O)c2ccccc2n(CC(=O)Nc2ccc(F)cc2F)c1=O)NCCc1ccccc1,-6%,-1%,x,x,-7%
COc1ccc(CN2CCN(Cc3ccco3)CC2)cc1,x,x,-1%,-4%,x
O=C(Nc1nc2c(F)cc(F)cc2s1)c1ccccn1,4%,u,0.22µM*,2µM*,-10%
Cc1c(C(=O)N/N=C/C(C)C)[nH]c2c([N+](=O)[O-])cccc12,-5%,u,2.2µM*,-22%,-11%
Cc1nnc(N/N=C/c2ccc(-c3ccc(Br)cc3)o2)n1N,-15%,7.9µM*,3.2µM*,8.9µM*,u
Cc1noc(-c2ccc(CSCCC(=O)O)cc2)c1NC(=O)OC(C)c1ccccc1Cl (configuration not stated),x,x,-1%,-11%,x
CCCN1C=CC(=C2C(=O)c3ccccc3C2=O)C=C1,3%,u,1.1µM*,0.25µM*,-3%
COc1ccc(CCNC(=O)CCC(=O)N2CC(C)Oc3ccccc32)cc1OC (configuration not stated),x,x,0%,3%,x
NC(=S)NNC(=O)c1ccccc1,5%,-3%,2.8µM*,22µM*,0%
COc1ccc2nc(C)cc(N3CCOCC3)c2c1,-2%,-8%,34%,0%,0%
COc1ccc(NC(=O)c2sc3nc4c(cc3c2N)CN(C(C)C)CC4)c(OC)c1,u,13µM*,x,x,14µM*[quencher]
COCCN(C(=O)CSc1nnc(-c2cccs2)n1N)c1c(N)n(Cc2ccccc2)c(=O)[nH]c1=O,x,x,-25%,0%,x
O=C(NC(=S)Nc1ccc(N2CCOCC2)cc1)c1ccco1,-1%,u,u,-18%,-11%
O=C(CSc1nc2nccnc2c(=O)n1CCc1c[nH]c2ccccc12)Nc1ccccc1,-1%,u,x,x,-14%
O=C(NC(=S)Nc1ccccc1)c1cccs1,x,x,5µM*,8.9µM*,x
O=C(N/N=C/c1ccc(OCc2ccccc2)cc1)c1cccs1,u,-5%,25%,-16%,-30%
O=C(c1ccc2c(=O)n(C3CCCC3)c(=S)[nH]c2c1)N1CCc2ccccc21,8%,-12%,1µM*,3.2µM*,-12%
SMILES,Tau fibril FP,Tau ThT inhib,RORg inh,Gal4-VP16 FLuc,Tau fluor counter
N#Cc1c(NC(=O)c2ccc(Cn3cc(Br)cn3)o2)sc2c1CCCCCC2,-13%,u,5.6µM*,-10%[0.365 µM],u
COc1ccc(C2C=C(C34CC5CC(CC(C5)C3)C4)NC(=S)N2)cc1OC (configuration not stated),-10%,u,1.3µM*,1.6µM*,-17%
CC(=O)c1cc(C(=O)Nc2ccc3ccccc3c2)c(C)o1,x,x,-7%,-17%,x
COc1cc(/C=N/Nc2ccc(S(N)(=O)=O)cc2[N+](=O)[O-])cc(OC)c1O,8%,1.8µM*,-2%,-3%,u
CSCCC(=O)Nc1nc(-c2ccccn2)cs1,u,u,13µM*,-18%,-17%
O=C(Nc1ccc2c(c1)OCCO2)C(=O)c1c[nH]c2ccccc12,x,x,2.5µM*,3.2µM*,x
Cc1[nH]c2ccccc2c1CCN(Cc1cccnc1)C(=S)Nc1cccc(F)c1,u,-11%,4%,-8%,u
Cc1ccc2oc(=O)c3c4cc(O)c(O)cc4oc3c2c1,1%,u,u,-15%,u
CCn1c(=O)c(C(=O)NCc2ccccc2Cl)c(O)c2ccccc21,x,x,u,20µM*,x
Cn1c(OCc2cccnc2)nc2c1c(=O)n(Cc1ccccc1)c(=O)n2C,-13%,1%,11µM*,6.3µM*,-2%
O=c1[nH][nH]c2c(N=Cc3ccccc3O)ccc(F)c12,7.9µM*,3.5µM*,-27%,-14%,3.5µM*[quencher]
CC(CNC(=O)Cn1ccc2cc(S(=O)(=O)N3CCCCCC3)ccc21)c1ccccc1 (configuration not stated),0%,-1%,x,x,-19%
CCOc1cc(-c2cc(C(=O)O)c3c(-c4ccccc4)[nH]nc3n2)ccc1O,1%,-12%,x,x,-5%
CC1=NN(c2ccccc2)C(=O)C1C(=O)c1ccc(Cl)cc1 (configuration not stated),-2%,u,11µM*,u,-11%
CC(S)C(=O)NCC(=O)O (configuration not stated),u,u,-10%,-2%,-16%
Cc1nn2c(=O)cc(COC(=O)c3cccc(NC(=O)COc4ccc(C)c(C)c4)c3)nc2s1,4%,u,x,x,-8%
CC1(C(=O)NC(=S)NNC(=O)c2ccncc2)CCCCC1,-1%,2%,5µM*,13µM*,-1%
